Assay results from PubChem BioAssay.
Unmarked numbers belong to inactive results. The rule behind the calls is not given here.

Test: inhibitors of hydroxyurea-induced Chk1 phosphorylation, primary screen, imaging, HeLa, phospho-Chk1 antibody, percent positive cells (AID 1186)
Conditions: hydroxyurea-induced phospho-Chk1 immunofluorescence imaging, higher = more signal

Row | SMILES | z-score
1 | C=CCN1C(=O)[C@]2(O[C@H](CCn3cc([C@H](O)c4ccccc4)nn3)[C@@H]([Si](C)(C)c3ccc(OC)cc3)[C@@H]2C)c2cc(N3C(=O)c4cccc5cccc3c45)ccc21 | -0.65
2 | C=CCC(OC(C)=O)[C@@H]1[C@@H](N(Cc2ccc(-c3ccccc3)cc2)C(=O)c2ccc(C)cc2)c2cc(OCCCO)ccc2N1C(=O)c1ccc2ccccc2c1 (stereo not given in full) | -0.363
3 | C#CCN(C/C=C/c1ccccc1)[C@H](CO[Si](C)(C)C(C)(C)C)c1ccccc1 | 0.229
4 | CC(C)C[C@@H]1NC(=O)[C@H]2C[C@@H](C(=O)NCCCCCCNC(=O)CS)[C@@H](c3ccc(O)cc3)N2C1=O | 1.15
5 | COCCOC(=O)N1C(=O)[C@@]2(c3cc(C#CC4(O)CCCCCC4)ccc31)[C@H](C(=O)N1CCc3cc(OC)c(OC)cc3C1)[C@H]1C(=O)O[C@H](c3ccccc3)[C@H](c3ccccc3)N1[C@@H]2c1ccc(O)cc1 | 0.25
6 | CCOC(=O)C1=C(C(=O)OCC)N(S(=O)(=O)CC[Si](C)(C)C)[C@H](c2ccccc2)CC1 | -0.184
7 | COc1ccccc1CN1C(=O)c2ccccc2[C@](Cc2ccccc2I)(C(=O)NCCCN(C)C)[C@@H]1c1ccc(CO)cc1 | -0.215
8 | [N-]=[N+]=NCc1ccccc1C[C@]1(C(=O)N2CCCCC2)N=C(c2ccc(OCCCO)cc2)O[C@H]1c1ccccc1 | -0.527
9 | C=CCC(OC(C)=O)[C@@H]1[C@@H](N(Cc2ccc(-c3ccccc3)cc2)C(=O)c2ccc(-c3ccccc3)cc2)c2cc(OCCCO)ccc2N1C(=O)c1ccc2ccccc2n1 (stereo not given in full) | 0.0922

Test: inhibitors of hydroxyurea-induced Chk1 phosphorylation, primary screen, imaging, HeLa, phospho-Chk1 nuclear intensity (AID 1187); note: test concentration not given here
Conditions: hydroxyurea-induced phospho-Chk1 immunofluorescence imaging, higher = more signal

Row | SMILES | z-score
10 | COc1cc2c(cc1O)C(c1ccc(CN3CCCC3)cc1)N(Cc1cccc(OC(F)(F)F)c1)CC2 (stereo not given) | 0.348
11 | Cc1c(NC(=O)/C(C#N)=C/c2ccc(Cl)cc2)c(=O)n(-c2ccccc2)n1C | -0.246
12 | COCCOC(=O)N1C(=O)[C@@]2(c3cc(C#CC4(O)CCCCCC4)ccc31)[C@H](c1ccccc1OCCO)N1[C@H](c3ccccc3)[C@H](c3ccccc3)OC(=O)[C@H]1[C@@H]2C(=O)N1CCCCCCC1 | -0.561
13 | CN1C(=O)[C@]2(CCS(=O)(=O)c3ccccc3)N=C(c3ccc(OCCCO)cc3)O[C@@H]2c2ccccc21 | 0.271
14 | CCOC(=O)C1=CC[C@@H](c2ccccc2)N(S(=O)(=O)C[Si](C)(C)C)[C@H]1c1ccccc1 | 0.496
15 | CCCCN1CC=CC23O[C@@H]4C=CCOC(=O)[C@@H]4[C@H]2C(=O)N(C(CO)C(C)C)[C@@H]3C1=O (stereo not given in full) | 0.118
16 | [N-]=[N+]=NCc1ccccc1C[C@]1(C(=O)N2CCOCC2)N=C(c2ccc(OCCCO)cc2)O[C@H]1c1ccccc1CN=[N+]=[N-] | -0.736
17 | COCCOC(=O)N1C(=O)[C@@]2(c3cc(C#CC4(O)CCCCCC4)ccc31)[C@H](c1ccc(OCCO)cc1)N1[C@H](c3ccccc3)[C@H](c3ccccc3)OC(=O)[C@H]1[C@@H]2C(=O)N1CCCCCCC1 | 0.222
18 | COCCOC(=O)N1C(=O)[C@@]2(c3cc(C#Cc4ccc(OC)cc4)ccc31)[C@H](c1ccc(OCCO)cc1)N1[C@H](c3ccccc3)[C@H](c3ccccc3)OC(=O)[C@H]1[C@@H]2C(=O)N1CCCCCCC1 | -0.217
19 | Cc1ccc(S(=O)(=O)N2[C@@H](c3ccccc3)C(C(=O)O)=CC[C@H]2c2ccc(C#N)cc2)cc1 | -0.206
20 | COC(=O)Cn1c(C(=O)N(C)C)cc2c1C[C@H]1CN(C(=O)c3ccccc3)[C@@](Cc3ccc(OC)cc3)(C(=O)OC)[C@@H]21 | 0.295
21 | CCOC(=O)C1=C[C@@H](C(C)(C)C)N(S(=O)(=O)c2ccc(C)cc2)[C@H]1c1ccccc1Cl | -0.0709
22 | Cc1c(-c2ccc(-c3ccc(Cl)c(Cl)c3)o2)nc(-c2ccccc2)c2c1CO[Si]2(C(C)C)C(C)C | -0.0709
23 | N[C@@H](Cc1ccccc1)Cn1cc(C2(O)CCCCC2)nn1 | 0.426
24 | COC(=O)c1c(CC[C@@H](CO)NC(=O)N[C@@H](Cc2ccccc2)Cn2cc(-c3cncn3C)nn2)oc(C(C)=O)c1C(=O)OC | -0.0353
25 | C=C(COC)C(=O)CC[C@@H](OC(C)=O)c1ccc(OCCO)cc1 | 0.241
